PubChem BioAssay (EPA / NIEHS)
Several values for one entry are separate records, joined by “and”; a condition that tells them apart may be missing. Equal entries are not always repeated. Activity calls are given as the source filed them. How the source made its calls: active means hit-call score of the fitted dose curve at least 0.9, where 1 is the maximum; inactive means score below 0.9.

Test: CCTE_Mundy_HCI_Cortical_Synap_Neur_Matur_BPCount: CCTE's Synaptogenesis and Neurite Maturation Assay in rat cortical cells for Branch Point Count, Mundy Lab (AID 2284211)
Outline: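 HCI read-out of branch points from MAP2/synaptophysin/Hoechst immunofluorescence; rat cortical cultures, AraC DIV 5, dosing DIV 7, fixed DIV 12; fit in positive direction vs DMSO baseline.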
For `C=C(C)C(=O)[O][Sn]([CH2]CCC)([CH2]CCC)[CH2]CCC`, the AC50 was 0.0799 µM (active).
For `COP(=O)(OC)O/C(=C\Cl)c1cc(Cl)c(Cl)cc1Cl`, the outcome was “inactive”.
With `O=C1C2(Cl)C3(Cl)C4(Cl)C(Cl)(Cl)C5(Cl)C3(Cl)C1(Cl)C5(Cl)C24Cl` (stereo not given) the AC50 was 22.7 µM (active).
With `CCOP(=S)(OCC)Oc1nc(Cl)c(Cl)cc1Cl` the AC50 was 26.7 µM (active).

Test: CCTE_Mundy_HCI_Cortical_NOG_NeuriteCount: CCTE's Neurite Outgrowth Assay in rat cortical cells for Neurite Count, Mundy Lab (AID 2284212);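 further: cells fixed about two days after chemical exposure began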
Outline: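 Rat cortical primary cells; compound added 2 h post-plating, 1/10 dilution of working solution. Anti-betaIII-tubulin/AF488 ICC; ArrayScan neurite count vs DMSO.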
For `C=C(C)C(=O)[O][Sn]([CH2]CCC)([CH2]CCC)[CH2]CCC`, the AC50 was 0.123 µM (active).
For `COP(=O)(OC)O/C(=C\Cl)c1cc(Cl)c(Cl)cc1Cl`, the AC50 was 34 µM (active) and 32.9 µM (active).
For `O=C1C2(Cl)C3(Cl)C4(Cl)C(Cl)(Cl)C5(Cl)C3(Cl)C1(Cl)C5(Cl)C24Cl` (stereo not given), the AC50 was 22.7 µM (active).
In the case of `CCOP(=S)(OCC)Oc1nc(Cl)c(Cl)cc1Cl`, the AC50 is reported as 32.4 µM (active).

Test: CCTE_Mundy_HCI_Cortical_NOG_NeuriteLength: CCTE's Neurite Outgrowth Assay in rat cortical cells for Neurite Length, Mundy Lab (AID 2284213);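 further: neurites imaged about 48 to 50 h after chemical exposure began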
Outline: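 First, rat primary cortical cells were plated and, 2 h later, given test chemical as a 1/10 dilution. Finally, βIII-tubulin immunostaining enabled automated imaging of neurite length.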
For `C=C(C)C(=O)[O][Sn]([CH2]CCC)([CH2]CCC)[CH2]CCC`, the AC50 was 89.3 nM (active).
With `COP(=O)(OC)O/C(=C\Cl)c1cc(Cl)c(Cl)cc1Cl` the AC50 was 32.5 µM (active) and 31.3 µM (active).
For `O=C1C2(Cl)C3(Cl)C4(Cl)C(Cl)(Cl)C5(Cl)C3(Cl)C1(Cl)C5(Cl)C24Cl` (stereo not given), the AC50 was 16700 nM (active).
In the case of `CCOP(=S)(OCC)Oc1nc(Cl)c(Cl)cc1Cl`, the AC50 is reported as 32 µM (active) and 33.4 µM (active).

Test: CCTE_Mundy_HCI_Cortical_Synap_Neur_Matur_NeuriteLength: CCTE's Synaptogenesis and Neurite Maturation Assay in rat cortical cells for Neurite Length, Mundy Lab (AID 2284214)
Outline: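 Cultures of rat primary cortical cells received chemical at DIV 7 and were fixed at DIV 12, after glial arrest with AraC at DIV 5. Neurite length was measured by automated imaging of MAP2 immunofluorescence.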
For `C=C(C)C(=O)[O][Sn]([CH2]CCC)([CH2]CCC)[CH2]CCC`, the AC50 was 161 nM (active).
With `COP(=O)(OC)O/C(=C\Cl)c1cc(Cl)c(Cl)cc1Cl` the outcome was “inactive”.
In the case of `O=C1C2(Cl)C3(Cl)C4(Cl)C(Cl)(Cl)C5(Cl)C3(Cl)C1(Cl)C5(Cl)C24Cl` (stereo not given), the AC50 is reported as 21500 nM (active).
For `CCOP(=S)(OCC)Oc1nc(Cl)c(Cl)cc1Cl`, the AC50 was 31.2 µM (active) and 29 µM (active).

Test: CCTE_Mundy_HCI_Cortical_Synap_Neur_Matur_NeuriteSpotCountPerNeuron: CCTE's Synaptogenesis and Neurite Maturation Assay in rat cortical cells for Neurite Spot Count per Neuron Count, Mundy Lab (AID 2284215)
Protocol: CCTE_Mundy_HCI_Cortical_Synap&Neurite_Matur is a multiplexed, cell-based-readout assay that uses rat primary cortical cells with measurements taken at 288.33 hours after chemical dosing in a microplate: 96-well plate.CCTE_Mundy_HCI_Cortical_Synap_Neur_Matur_NeuriteSpotCountPerNeuron is one of eight components of the CCTE_Mundy_HCI_Cortical_Synap&Neurite_Matur assay. It measures synaptogenesis and neurite maturation related to number of neurite-associated synapses (synaptophysin puncta) per neuron using High Content Imaging of fluorescently labelled markers.[…] Using a type of morphology reporter, loss -of-signal activity can be used to understand developmental effects.
Cells are plated onto 96 well plates and allowed 2 hr for attachment to the substrate. At days in vitro (DIV) 5, Cytosine Arabinoside (AraC) is added to arrest glial cell growth. Chemicals are dosed and a media change is performed at DIV 7 of differentiation and is continued through DIV 12 when the experiment is terminated. Cells are fixed with […] and Hoechst Dye. Cells are stained using Millipore Mouse anti-MAP2MAB3418 (1:800) and Millipore Rabbit anti-Synaptophysinsc-1750 (1:250) primary antibodies and Alexa Fluor-488 goat anti-mouse and AlexaFluor-546 goat anti-rabbit secondary antibodies to label neuronal cell nuclei, synapses and neurites. A Cellomics ArrayScan VTi HCS Reader is used for automated image acquisition and analysis of neurite outgrowth.
With `C=C(C)C(=O)[O][Sn]([CH2]CCC)([CH2]CCC)[CH2]CCC` the AC50 was 59.7 nM (active).
With `COP(=O)(OC)O/C(=C\Cl)c1cc(Cl)c(Cl)cc1Cl` the outcome was “inactive”.
For `O=C1C2(Cl)C3(Cl)C4(Cl)C(Cl)(Cl)C5(Cl)C3(Cl)C1(Cl)C5(Cl)C24Cl` (stereo not given), the AC50 was 20700 nM (active).
In the case of `CCOP(=S)(OCC)Oc1nc(Cl)c(Cl)cc1Cl`, the AC50 is reported as 50 µM (active) and 24.7 µM (active).
